The structures appear in SMILES notation. Unmarked numbers belong to inactive results. Inconclusive results are not listed. Calls of active or inactive are those of the source. Unless noted, calls come from the whole dose curve; as a rule, active = well fitted curve in the direction sought with a large enough effect in the repeat runs; inconclusive = weak or mixed curves; inactive = flat fitted curve, though single readings scatter.
% is set by controls: 0 for no effect and ±100 for the full control effect.

Glucocorticoid receptor (Homo sapiens), sequence (P04150 whole entry, looked up): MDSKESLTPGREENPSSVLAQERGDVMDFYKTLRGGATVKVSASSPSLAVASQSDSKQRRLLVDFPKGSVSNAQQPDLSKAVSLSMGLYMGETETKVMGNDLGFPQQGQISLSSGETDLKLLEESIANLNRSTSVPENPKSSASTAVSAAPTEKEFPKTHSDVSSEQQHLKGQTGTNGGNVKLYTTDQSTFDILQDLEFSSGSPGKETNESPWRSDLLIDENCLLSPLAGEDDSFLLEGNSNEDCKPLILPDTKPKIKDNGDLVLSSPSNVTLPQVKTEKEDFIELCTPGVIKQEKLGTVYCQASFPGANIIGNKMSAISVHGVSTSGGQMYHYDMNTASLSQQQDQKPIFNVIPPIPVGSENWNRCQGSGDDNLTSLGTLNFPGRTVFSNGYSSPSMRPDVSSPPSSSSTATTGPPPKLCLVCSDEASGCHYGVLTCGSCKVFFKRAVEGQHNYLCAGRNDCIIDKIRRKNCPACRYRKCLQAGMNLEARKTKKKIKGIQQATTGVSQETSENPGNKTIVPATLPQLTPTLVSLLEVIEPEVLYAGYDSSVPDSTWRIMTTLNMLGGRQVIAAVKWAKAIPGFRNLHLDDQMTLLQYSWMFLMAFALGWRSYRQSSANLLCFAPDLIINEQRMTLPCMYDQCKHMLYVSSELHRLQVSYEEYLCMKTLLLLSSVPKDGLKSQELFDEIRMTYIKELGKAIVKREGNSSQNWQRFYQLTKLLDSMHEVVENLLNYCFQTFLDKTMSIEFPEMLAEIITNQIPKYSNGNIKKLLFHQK

Test system in one assay: not listed separately
Put plainly: qHTS assay to test for compound auto fluorescence at 460 nm (blue) in HepG2 cells (AID 720687). The note with it: autofluorescence 405/460 nm, 1 h; series mostly up to 91.3 µM; fluorescence, % of fluorescent control: at the top concentration. An outline of the steps: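 HepG2 cells in MEM with 10% FBS, attached overnight at 37 C, were exposed to compound or DMSO for 1 hr at 37 C, 5% CO2. Blue fluorescence was read at 405/460 nm, with triamterene as reference fluorophore.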
Background: In qHTS, concentration-response curves come from the screen itself.
Turning to `Nc1c2c(nc3c1CCC3)CCCC2`, the “fluorescence, % of fluorescent control” value is 0.18% [at 46 µM].

Turning to `Cc1ccc(-c2ncc(Cl)cc2-c2ccc(S(C)(=O)=O)cc2)cn1`, the “fluorescence, % of fluorescent control” value was -0.0504% [at 46 µM].

As for `CC1CCC(CO)CC1` (stereo not given), the “fluorescence, % of fluorescent control” value was -0.026% [at 95.7 µM]. Still for that read-out and setting: then `FB(F)F`, with 0.0559% [at 95.7 µM]. Turning to `COc1ccnc(CS(=O)c2nc3cc(OC(F)F)ccc3[nH]2)c1OC` (stereo not given), the compound was classed as inactive. In the case of `O=S(=O)(O)c1cc(O)c(O)c(S(=O)(=O)O)c1`, the “fluorescence, % of fluorescent control” value is 0.0243%. Regarding `N[C@H](C(=O)O)[C@@H](O)c1ccc(O)c(O)c1`, the “fluorescence, % of fluorescent control” value was 9.51% [at 46 µM].

The next assay concerns the target Glucocorticoid receptor (Homo sapiens) (UniProt P04150). Kind of assay: qHTS assay to identify small molecule agonists of the glucocorticoid receptor (GR) signaling pathway (AID 720691; active = well fitted activation curve with a large enough effect in the signal ratio in the repeat runs, not every such curve was filed as active; the % refers to the signal ratio). The note with it: GR-bla HeLa, beta-lactamase reporter ratio, 18 h; series mostly up to 62.4 µM; activation: at the top concentration. The essentials:
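Fluorescence intensity from LiveBLAzer B/G FRET substrate (2 h, room temperature) reports beta-lactamase expression driven by the glucocorticoid response element in GR-bla HeLa cells after 18 h compound exposure at 37 C.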
Take `O=C1NC(=O)C2CC=CCC12` (stereo not given): the “activation” value is 1.01%.

Consider `COc1c(N2CCNC(C)C2)c(F)cc2c(=O)c(C(=O)O)cn(C3CC3)c12` (stereo not given), for which the “activation” value is -0.347%. On the same count and under the same terms, then `CC(=O)NC(=O)c1ccccc1O`, with 0.129%. On the same count and under the same terms, then `NC(CCC(=O)O)C(=O)O` (stereo not given), with 4.08%; and `Cc1ncc(COP(=O)(O)O)c(C=O)c1O`, with -0.376%.

`CO[C@@]1(NC(=O)C(C(=O)O)c2ccc(O)cc2)C(=O)N2C(C(=O)O)=C(CSc3nnnn3C)CO[C@@H]21` (stereo not given in full): the “activation” value was -0.649% [at 29.2 µM]. Same read-out and setting: the value for `CC1=C(C/C=C(\C)CCC[C@H](C)CCC[C@H](C)CCCC(C)C)C(=O)c2ccccc2C1=O` was -2.31%; that for `CCC(C(=O)NC(=O)NC(C)=O)c1ccccc1` (stereo not given) was -1.14%; that for `CCCCOC(=O)CCC(C)=O` was 3.01%. Consider `C[N+]12CCC(CC1)C(OC(=O)C(O)(c1ccccc1)c1ccccc1)C2` (stereo not given), for which the “activation” value was 0.141% [at 29.2 µM].

Consider `CCCCCCCCCC[N+](C)(C)[O-]`, for which the “activation” value is 6.04%.

Regarding `CC(C)(N)C#N`, the “activation” value is -0.299% [at 79.2 µM]. The same measure, in the same setting: the value for `O=C(O)c1cn(C2CC2)c2cc(N3CCNCC3)c(F)cc2c1=O` was 2.07% [at 29.2 µM]; that for `CC1CCC(CO)CC1` (stereo not given) was 3.75% [at 79.2 µM].

On to `FB(F)F`, for which the “activation” value was -1.64% [at 79.2 µM]. Turning to `COc1ccnc(CS(=O)c2nc3cc(OC(F)F)ccc3[nH]2)c1OC` (stereo not given), the Potency result is “inactive”. As to `N[C@H](C(=O)O)[C@@H](O)c1ccc(O)c(O)c1`, the “activation” value is -5.35%.

Another assay has the same target. Put plainly: qHTS assay to identify small molecule antagonists of the glucocorticoid receptor (GR) signaling pathway (AID 720692; active = well fitted inhibition curve with a large enough effect in the signal ratio in the repeat runs, not every such curve was filed as active; the % refers to the signal ratio). The note with it: GR-bla HeLa, beta-lactamase FRET ratio, dexamethasone-stimulated, 18 h; series mostly up to 58.5 µM; activity change, negative = inhibition: at the top concentration. The essentials: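 HeLa GR-bla cells; cmpd + dex 5 nM final, 18 h 37 C; LiveBLAzer B/G FRET substrate 2 h RT; fluorescence intensity read. Antagonist mode, qHTS.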
As to `O=C1NC(=O)C2CC=CCC12` (stereo not given), the “activity change, negative = inhibition” value was 10.6%. Same read-out and setting: then `CCCCc1nc(Cl)c(CO)n1Cc1ccc(-c2ccccc2-c2nn[nH]n2)cc1`, with -20.4%; and `CCCCN(CCC(=O)OCC)C(C)=O`, with 2.58%; and `CC(=O)NC(=O)c1ccccc1O`, with -0.661%.

In the case of `CC[N+](CC)(CC)CCOc1cccc(OCC[N+](CC)(CC)CC)c1OCC[N+](CC)(CC)CC`, the “activity change, negative = inhibition” value is 2.28%. Take `N[C@@H](CCC(=O)O)C(=O)O`: the Potency entry is “inactive”. On to `CC1=C(C/C=C(\C)CCC[C@H](C)CCC[C@H](C)CCCC(C)C)C(=O)c2ccccc2C1=O`, for which the “activity change, negative = inhibition” value was -32%. On the same count and under the same terms, then `CCC(C(=O)NC(=O)NC(C)=O)c1ccccc1` (stereo not given), with 6.81%.

On to `FB(F)F`, for which the “activity change, negative = inhibition” value is -18.9% [at 78.9 µM]. Regarding `COc1ccnc(CS(=O)c2nc3cc(OC(F)F)ccc3[nH]2)c1OC` (stereo not given), the Potency result is “inactive”. On to `N[C@H](C(=O)O)[C@@H](O)c1ccc(O)c(O)c1`, for which the “activity change, negative = inhibition” value is -7.61%.
